Compound activity as filed in PubChem.
GLP-1R agonist: activates the human GLP-1 receptor. HEK293 GLP-1R CRE-luciferase, luminescence, 4-6 h; cells express a hypersensitive GLP-1R form. Potency, µM (titrated, usually from 45.6 µM), inactives show at the top dose activation, usual class: activators. 0.007% of 380,000 active. AID 624172; also: % of control where 0% means no effect
Target sequence (P43220 whole entry, looked up): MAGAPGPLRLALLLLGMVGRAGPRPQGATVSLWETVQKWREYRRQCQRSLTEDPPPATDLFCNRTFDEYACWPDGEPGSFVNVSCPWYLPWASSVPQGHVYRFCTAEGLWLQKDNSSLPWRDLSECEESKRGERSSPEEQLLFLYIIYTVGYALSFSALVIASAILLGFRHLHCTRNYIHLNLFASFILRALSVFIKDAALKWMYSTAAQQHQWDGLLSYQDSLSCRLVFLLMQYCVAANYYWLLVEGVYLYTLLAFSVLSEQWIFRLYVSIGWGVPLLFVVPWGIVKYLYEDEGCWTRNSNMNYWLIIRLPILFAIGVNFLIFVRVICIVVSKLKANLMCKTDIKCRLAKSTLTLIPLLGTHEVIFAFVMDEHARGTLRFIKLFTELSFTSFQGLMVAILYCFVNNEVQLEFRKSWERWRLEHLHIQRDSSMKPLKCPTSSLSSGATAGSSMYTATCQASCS
Gal4-VP16 FLuc: Gal4-VP16 reporter inhibition counter-screen. Drosophila S2 Gal4-VP16 UAS-luciferase, luminescence, 20 h. Potency, µM (series often up to 53.6 µM), inactives show at the highest dose activity, negative = inhibition, hits mostly inhibitors. 3.5% of 310,000 active. AID 2546;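 also: Gal4-VP16 expression switched on by copper sulfate through the metallothionein promoter; % is scaled to controls: 0 for no effect and ±100 for the full control effect; nearly all actives have a fitted effect of over 50% in size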
HEK293 tox: cytotoxic in the GLP-1 receptor inverse agonist counter-screen; HEK293 cAMP-luciferase reporter cells, luminescence, 24 h; Potency, µM (doses to about 38.3 µM), for inactives: at the top dose activity change, negative = inhibition, usual class: inhibitors; 0.13% of 410,000 active; AID 624418;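 also: loss of luciferase light is scored as toxicity; % is scaled to controls: 0 for no effect and ±100 for the full control effect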
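A 23 nL compound transfer followed 12 hours of cell culture at 37 deg C; exposure then lasted 24 hr. Luciferase assay detection reagent was dispensed and plates read for luminescence after a 12 min room-temperature wait.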
RORg inh: ROR gamma (mouse) transcription inhibition. Potency, µM (series often up to 53.6 µM), without a hit: top-dose activity change, negative = inhibition, most hits filed as inhibitors. Drosophila S2 Gal4-RORgamma UAS-luciferase reporter, 20 h. P51450. 5.4% of 310,000 active; also: % is scaled to controls: 0 for no effect and ±100 for the full control effect; nearly all actives have a fitted effect of over 60% in size
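Luciferase reporter read in Schneider cells carrying Gal4-RORγ (mouse) and UAS-Photinus luciferase; cells given compound 1 h before 700 uM copper sulfate induction, then incubated 20 h at ambient temperature.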
GLP-1R inv ag: GLP-1 receptor (human) inverse agonism; HEK293 GLP-1R CRE-luciferase, luminescence, 24 h; GLP-1R form is constitutively active; Potency, µM (top dose mostly 38.3 µM), without a hit: top-dose activity change, negative = inhibition, actives largely listed as inhibitors; P43220; 1.6% of 410,000 active; also: % is scaled to controls: 0 for no effect and ±100 for the full control effect; nearly all actives have a fitted effect of over 55% in size
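Inverse agonists were sought by their lowering of basal cAMP reporter luciferase output in HEK293 cells stably carrying constitutively active human GLP-1R, after 24 h compound treatment.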
* hit, by the source's call; ? = inconclusive; / = not tested or not shown. In the library only some 5.9% were active in any assay of this set; here they are far more common. Calls follow the shape of the dose curve; as a rule, active = well fitted curve in the direction sought with a large enough effect; inconclusive = small, poorly fitted or top-dose-only effect, or another doubt; inactive = no such curve, though single readings can be large; an effect the other way counts as inactive or inconclusive. Potency is read from the fitted curve at half-maximal effect.

SMILES	GLP-1R agonist	Gal4-VP16 FLuc	HEK293 tox	RORg inh	GLP-1R inv ag
CCCn1c(NC(=O)c2ccco2)nc2ccccc21	-2%	-10%	-7%	-3%	-20%
O=c1c(O)c(-c2cccc(O)c2)oc2ccccc12	/	2%	/	?	/
CCC(CC)C(=O)Nc1ccc2nc(SCC(=O)N3CCCC3)sc2c1	/	/	6%	/	6%
COc1ccc(-c2cnn3c(N)c(S(=O)(=O)C(C)(C)C)cnc23)cc1	2%	?	-26%	11µM*	-5%
Cc1ccc(Oc2nc(CN3CCOCC3)nc3sc4c(c23)CCC(C)C4)cc1 (stereo not given)	?	?	16%	?	?
COc1cc(/C=C2/C(=O)ON=C2C)cc(Cl)c1O	-2%	?	-11%	13µM*	13%
O=C(Cn1c2c(c(-c3ccccc3)cc1=O)CCCC2)N1CCCCCC1	3%	-9%	12%	?	13µM*
CCCCCCCCC(=O)N/N=C/c1ccccn1	?	-8%	?	-88%	-28%
CCN(Cc1cc(=O)n2ccsc2n1)Cc1nc2ccccc2c(=O)[nH]1	-1%	10µM*	-11%	2.2µM*	-13%
COc1ccc(/C=N/Nc2nncc3ccccc23)c(OC)c1	-3%	22µM*	-9%	4.5µM*	28%
O=[N+]([O-])c1cccc(/C=N/n2c(COc3ccccc3)n[nH]c2=S)c1	24%	?	-3%	13µM*	5%
COc1ccc(NCC(=O)N/N=C/c2ccc3c(c2)OCCO3)cc1	0%	-6%	-7%	0.13µM*	-15%
Cc1cc(C)c2c(N)c(C(=O)Nc3ccccc3Br)sc2n1	17%	-11%	12%	-11%	19%
COc1ccc(C(=O)NC(=S)N2CCC(C)CC2)cc1Br	0%	0.89µM*	?	0.63µM*	?
Cc1cccc(NC(=S)NC(NC(=O)OCc2ccccc2)C(Cl)(Cl)Cl)c1 (stereo not given)	-3%	?	?	11µM*	12%
COc1cccc(N2CC(NC(=O)Cc3cccs3)CC2=O)c1 (stereo not given)	/	/	0%	/	3%
Cc1ccc(NC(=S)NCc2ccco2)c(C)c1	6%	?	?	16µM*	-24%
CCC(C(=O)Nc1cc(C)ccc1C)n1c(=O)c(C(F)(F)F)nc2ccccc21 (stereo not given)	/	/	4%	/	18%
COCCNc1nc(C)nc2c1nc(-c1ccccc1)n2CCN1CCCCC1	/	-2%	/	-33%	/
CCCCCNC(=O)c1c[nH]c2ccc(S(=O)(=O)N3CCC(C)CC3)cc2c1=O	/	/	-3%	/	10%
Cc1nn(-c2nc3ccccc3[nH]2)c(=O)c2ccccc12	10%	0.32µM*	-21%	0.18µM*	-96%
Cc1ccc(C)c(CN2C(=O)c3ccccc3S(=O)c3ccc(C(=O)N4CCN(c5ccccn5)CC4)cc32)c1 (stereo not given)	14%	-5%	-10%	27%	2.2µM*
CC(=O)c1cccc(NC(=O)CC2S/C(=N/N=C3CCCCCC3)NC2=O)c1 (stereo not given)	1%	-26%	0%	10µM*	-16%
Cc1ccc(CNCCCSc2nc(C)cc(C)n2)cc1	-5%	2µM*	4%	?	-14%
COc1ccc(C(c2c(O)ccc3ccccc23)N2CCOCC2)c(OC)c1 (stereo not given)	1%	-26%	?	-9%	10µM*
SMILES	GLP-1R agonist	Gal4-VP16 FLuc	HEK293 tox	RORg inh	GLP-1R inv ag
CC(C)Nc1nc(Oc2cccc(Cl)c2Cl)cc(C(F)(F)F)n1	-12%	?	-3%	?	?
CCCn1c(=N)n(CC(=O)c2ccc(Cl)cc2)c2ccccc21	13%	?	-27%	?	7.9µM*
CCOCCCNC(=S)NCCCNc1nc2c(C)c(C)ccc2cc1C#N	4%	?	11%	11µM*	?
COc1ccc(C2CC(c3ccccc3)Nc3nc(NC(=O)c4ccco4)nn32)cc1 (stereo not given)	2%	7.1µM*	2%	6.3µM*	1%
O=C(Nc1cc(S(=O)(=O)N2CCCCC2)ccc1O)c1ccccc1NS(=O)(=O)c1ccc(F)cc1	1%	4%	?	40%	?
Cc1ccccc1-c1nc(C(=O)NCC2CCCO2)cc2c1[nH]c1ccccc12 (stereo not given)	?	-3%	-19%	?	10µM*
CC(O)C#C[Si](C)(C)c1ccccc1 (stereo not given)	/	-1%	/	-1%	/
Cc1cccnc1NC(=O)c1ccc([N+](=O)[O-])o1	0%	-23%	23%	-37%	50%
COCCn1c(C)cc(C(=O)COC(=O)c2ccccc2Br)c1C	-3%	?	-5%	-41%	?
CC(C)OC(=O)CC(=O)CSc1nc2c(cc1C#N)CCC2	-5%	?	7%	?	1%
CCCCCn1c(=O)[nH]c2cc(C(=O)N3CCN(c4cccc(C(F)(F)F)c4)CC3)ccc2c1=O	-1%	/	2%	/	-14%
CC(=O)n1cc(/C=N/NC(=O)c2sc(C)nc2C)c2ccccc21	5%	?	-14%	14µM*	1%
COc1ccc(NS(=O)(=O)c2ccc3c(c2)CCN3C(=O)CCC(=O)O)cc1Cl	/	/	0%	/	1%
CSCC[C@H](NC(=O)[C@H](Cc1ccccc1)NC(=O)[C@H](Cc1cnc[nH]1)NC(=O)CNC(=O)[C@@H](NC(=O)[C@H](C)NC(=O)[C@H](Cc1c[nH]c2ccccc12)NC(=O)[C@H](CCC(N)=O)NC(=O)[C@@H]1CCCN1C(=O)[C@@H](NC(=O)[C@@H]1CCC(=O)N1)C(C)C)C(C)C)C(N)=O	/	13%	/	2%	/
S=c1[nH]nc(-c2ccccc2)n1Cc1ccccc1	1%	14µM*	-17%	2.5µM*	-16%
O=C(c1cc(-c2ccccc2)nc2ccccc12)N1CCc2ccccc2C1	-12%	-7%	-19%	27%	11µM*
COc1cc(OC)c2c(C)c(CC(=O)NCCc3ccccc3OC)c(=O)oc2c1	/	/	-12%	/	12%
CCOc1ccc(/C=N/NC(=O)c2[nH]ncc2Br)c(O)c1	1%	11µM*	10%	3.5µM*	?
CN(C1=C(NC(=O)c2ccc(Cl)cc2)C(=O)c2ccccc2C1=O)c1ccccc1	-8%	11µM*	-25%	11µM*	?
CCOC(=O)c1cccc(Nc2cc(C)nc(C)n2)c1	/	/	-15%	/	21%
CCCSc1nc2sc3c(c2c(=O)n1CC)CC(C)(C)OC3	20%	-11%	-13%	6%	10µM*
Cc1cc(NCCN2CCOCC2)n2ncc(-c3ccccc3)c2n1	-4%	10µM*	17%	3.5µM*	18%
COc1cccc(C(=O)Cn2c(=N)n(C)c3ccccc32)c1	-11%	?	?	10µM*	?
CCOc1cc(C(=O)NCc2ccc(-c3nc4ccccc4o3)cc2)cc(OCC)c1OCC	2%	12%	6%	8%	6%
Cc1cccc(C)c1OCC(=O)N[C@@H](Cc1ccccc1)[C@@H](O)C[C@H](Cc1ccccc1)NC(=O)[C@H](C(C)C)N1CCCNC1=O	-4%	2%	/	?	/
Cc1ccc(NC2=NC(=S)N(CC#N)C23CCCCC3)cc1	0%	-20%	1%	18µM*	-9%
CC[C@H](C)[C@H](NC(=O)[C@H](CCC(=O)O)NC(=O)CNC(=O)[C@@H](NC(=O)[C@@H]1CCCN1C(=O)[C@@H](NC(=O)[C@@H]1CCCN1C(=O)[C@@H]1CCCN1C(=O)[C@H](CC(N)=O)NC(=O)[C@H](CC(N)=O)NC(=O)[C@@H](NC(=O)[C@H](CCSC)NC(=O)[C@H](Cc1c[nH]c2ccccc12)NC(=O)CNC(=O)[C@@H](NC(=O)[C@H](CCC(N)=O)NC(=O)[C@@H](N)CCC(=O)O)[C@@H](C)CC)[C@@H](C)O)[C@@H](C)CC)C(C)C)C(=O)O	/	-5%	/	-26%	/
